Only some compounds are listed: those with a hit (about 6.3% of all), similar ones and a draw of the others.
tim10-1 inh: growth inhibitors of tim10-1 mutant yeast; actives 2.2% (n = 330,000); inhibition, % at 20 µM; AID 463190; S. cerevisiae tim10-1 ts strain growth, BacTiter-Glo, 24 h;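 active = inhibition of at least 40%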;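 note: mutant grown at 25 °C; 0% = DMSO wells with yeast and 100% = wells holding no yeast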
Mdm2 MdmX PPI: human Mdm2/MdmX binding inhibition. actives 3% (n = 330,000). O15151+Q00987. inhibition, % at 8 µM. SaOS-2 split-luciferase Mdm2/MdmX complementation, luminescence. AID 485346;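 active = inhibition of at least 50% at 8 µM in the primary screen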
Target sequence (O15151 whole entry, looked up): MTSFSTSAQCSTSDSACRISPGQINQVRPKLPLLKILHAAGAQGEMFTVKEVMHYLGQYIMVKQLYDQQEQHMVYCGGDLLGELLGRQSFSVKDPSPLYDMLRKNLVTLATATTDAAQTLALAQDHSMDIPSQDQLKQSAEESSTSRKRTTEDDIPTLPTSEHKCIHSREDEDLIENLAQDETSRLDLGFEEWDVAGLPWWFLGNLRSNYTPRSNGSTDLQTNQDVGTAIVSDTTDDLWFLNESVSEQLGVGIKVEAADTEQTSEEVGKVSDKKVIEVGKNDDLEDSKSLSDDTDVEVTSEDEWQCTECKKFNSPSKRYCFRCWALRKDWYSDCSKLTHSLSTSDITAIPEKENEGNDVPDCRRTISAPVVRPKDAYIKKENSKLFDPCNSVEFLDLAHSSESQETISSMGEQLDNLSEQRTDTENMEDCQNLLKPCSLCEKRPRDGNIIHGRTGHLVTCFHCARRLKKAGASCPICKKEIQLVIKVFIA
Target sequence (Q00987 whole entry, looked up): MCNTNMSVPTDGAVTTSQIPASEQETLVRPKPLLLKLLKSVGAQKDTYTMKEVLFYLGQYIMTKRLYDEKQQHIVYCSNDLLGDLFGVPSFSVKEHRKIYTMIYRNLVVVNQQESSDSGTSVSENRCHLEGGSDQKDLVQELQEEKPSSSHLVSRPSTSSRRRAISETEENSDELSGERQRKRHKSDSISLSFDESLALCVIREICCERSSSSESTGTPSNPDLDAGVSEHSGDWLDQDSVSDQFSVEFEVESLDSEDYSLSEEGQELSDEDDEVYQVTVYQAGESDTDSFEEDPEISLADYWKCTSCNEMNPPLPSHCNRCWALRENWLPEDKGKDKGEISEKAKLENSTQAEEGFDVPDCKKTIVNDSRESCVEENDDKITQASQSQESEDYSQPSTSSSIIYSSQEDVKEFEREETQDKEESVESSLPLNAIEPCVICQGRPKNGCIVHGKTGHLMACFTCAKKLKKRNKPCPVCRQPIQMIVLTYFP
TIM10 inh: inhibits growth of TIM10 yeast strain; S. cerevisiae TIM10 strain growth, BacTiter-Glo luminescence, 24 h; inhibition, % at 10 µM; actives 1.4% (n = 330,000); AID 463195;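 active = inhibition of 40% or more at the single tested concentration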;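 note: wild-type TIM10 isogenic control strain grown at permissive 25 °C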
tim23-1 inh: inhibits growth of tim23-1 mutant yeast | AID 463212 | S. cerevisiae tim23-1 growth, BacTiter-Glo luminescence, 24 h | actives 1.3% (n = 330,000) | inhibition, % at 20 µM;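 active = growth inhibition of the mutant yeast at or above 50%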;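 note: temperature-sensitive mutant grown at 25 °C; plate controls were DMSO-treated mutant yeast for no effect and medium wells lacking yeast for full effect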
MPTP inh: inhibitors of mitochondrial permeability transition pore; isolated mouse mitochondria, Ca2+ swelling absorbance, 30 min; inhibition, % at 10 µM; actives 1.4% (n = 360,000); AID 602449;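 active = inhibition of 50% or more, scaled per plate between neutral and stimulator controls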;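 note: 0% = DMSO wells given calcium and 100% = 1 mM EGTA wells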
TIM10 conf: TIM10 yeast growth inhibition, confirmed | shares compounds with TIM10 inh | inhibition, % at 10 µM | actives 63% (n = 4,600) | S. cerevisiae tim10 strain growth, BacTiter-Glo luminescence, 24 h;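 active = inhibition of yeast growth at or above a set limit in either of two replicates at 10 µM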;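 note: this counterscreen used the strain with wild-type TIM10; 0% = yeast with DMSO and 100% = medium wells lacking yeast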
An asterisk follows results filed as active; x = no result given.

SMILES	tim10-1 inh	Mdm2 MdmX PPI	TIM10 inh	tim23-1 inh	MPTP inh	TIM10 conf
Cc1ccc(Cn2cc(CN3CC(N4CCSCC4)CS3(=O)=O)nn2)cc1 (stereo unspecified)	x	x	x	x	0	x
COc1ccc2c(c1)CCC/C2=N\NC(=O)c1ccoc1C	x	x	x	x	0	x
CCNC(=O)N(CCOC)CC1CCCN(C2Cc3ccccc3C2)C1 (stereo unspecified)	-15	19	51*	-7	0	-8
CCc1nnc(NC(=O)COc2ccccc2[N+](=O)[O-])s1	7	-10	40*	13	0	-3
O=C(NC(Cc1cn(Cc2ccccc2)cn1)C(=O)O)OCC1c2ccccc2-c2ccccc21 (stereo unspecified)	x	x	x	x	0	x
O=C(O)CNC(=S)N(Cc1ccccc1)Cc1cccs1	2	1	-9	11	-3	x
Cn1c(=O)c2c(nc(SCc3ccccc3)n2Cc2ccc(Cl)cc2)n(C)c1=O	25	18	43*	12	0	26
CCN(CC)CCCNC(=O)c1cc2nc3c(c(C(F)(F)F)n2n1)CCc1ccccc1-3	24	17	10	15	0	x
CCC(C)NC(=O)COc1ccc(OCc2ccccc2)cc1 (stereo unspecified)	26	-11	42*	13	3	34*
COC(=O)C1=C(C)N(c2ccc(C)c(C)c2)/C(=C/c2cccs2)C1=O	23	20	50*	40	-1	47*
COc1ccc(-c2cc(-c3ccc(OC)c(OC)c3)n[nH]2)c(O)c1	37	-47	47*	44	8	25
Cc1ccc(C(=O)Cn2cnc3ccccc3c2=O)cc1C	-6	-36	53*	33	1	34*
O=C(CNC(=O)C1CCCCC1)Nc1cc(Cl)cc(Cl)c1	15	14	41*	4	8	8
Cc1cc(CC(C)C)n(-c2nc3ccccc3c(=O)n2OCc2ccccc2)n1	34	12	40*	38	0	37*
Cc1ccsc1/C=N\NC(=O)c1ccc2c(c1)OCO2	0	-89	43*	35	-1	28
CCC1CCCCN1C(=O)CSc1nnc2nc(C)cc(C)n12 (stereo unspecified)	1	27	43*	3	-2	-14
O=C(NC1CCCC1)c1cc2c(ccc3ccccc32)o1	17	-170	-17	20	-2	x
O=C1c2ccccc2C(=O)C1c1ccc2ccccc2n1	31	35	58*	26	-1	46*
N#CC1=C(N)Oc2n[nH]c(-c3cccs3)c2C1c1cccs1 (stereo unspecified)	34	34	46*	0	1	23
CC(C)(C)c1ccc(/C=N/NC(=S)NC2CCCCC2)cc1	35	37	96*	37	11	48*
O=C(C(=O)c1ccc(O)cc1)c1ccccc1	28	18	16	12	1	x
CCC(C)Nc1nc(OCC(F)(F)F)nc(OCC(F)(F)F)n1 (stereo unspecified)	-19	1	-6	2	-1	x
CCc1cc2c(=O)c(-c3nc4ccccc4[nH]3)coc2cc1OC(=O)N1CCOCC1	17	11	57*	19	3	62*
COc1ccccc1N(C)S(=O)(=O)c1ccc(C(=O)NCCc2ccc(F)cc2)cc1	29	21	46*	39	0	51*
Cc1nn(Cc2c(Cl)cccc2Cl)c(C)c1NC(=O)c1cnn2c(C(F)F)cc(-c3ccccc3)nc12	35	35	5	-3	-1	x
SMILES	tim10-1 inh	Mdm2 MdmX PPI	TIM10 inh	tim23-1 inh	MPTP inh	TIM10 conf
CC1=NN(/C(=N\c2nnc(C)s2)Nc2ccc(C(C)(C)C)cc2)[C@H](c2ccc(C)cc2)S1	34	37	52*	50	1	16
Cc1cc(C)n2c(SCC(=O)NC3CCCCC3C)nnc2n1 (stereo unspecified)	12	7	6	8	-1	x
Cn1c(NCCc2ccncc2)nc2cc(-c3cccc(C(F)(F)F)c3)sc2c1=O	x	x	x	x	0	x
O=C(Nc1ccc2oc(-c3ccccc3)nc2c1)c1ccccc1F	13	-101	65*	26	1	54*
Cc1ccc2c(c1)COc1c3ccc(C(=O)N[C@@H](C)CO)cc3nn1-2	15	-85	12	23	-1	x
COc1cc(OC)cc(-c2nc3ccccc3c(=O)n2OC(=O)c2ccc(C)c(C)c2)c1	37	11	50*	49	9	25
COc1ccccc1/C=N/Nc1cc(C)nc2ccc(C)cc12	16	-38	3	25	1	x

Screens: PubChem BioAssay, Sanford-Burnham Center for Chemical Genomics
